The whole screen tested about 2,100 compounds, of which about 1,100 (52%) were called active. Inconclusive results (about 27%) are left out. The call rests on the fitted dose curve; in most records, active means well fitted inhibition curve with a large enough effect; inconclusive means small, poorly fitted or top-dose-only effect; inactive means no such curve, though single readings can be large or run the other way. So high a share suggests a set chosen from earlier hits. Some of the results follow.
What follows are molecules tested against DNA dC->dU-editing enzyme APOBEC-3G (Homo sapiens) (UniProt Q9HC16) (assay: qHTS for inhibitors of Vif-A3G interactions: Cherry picks counterscreen). Settings: HeLa A3G-eYFP + Vif (tagged APOBEC3G with the HIV-1 protein that degrades it), eYFP fluorescence, 24 h.
Chain of DNA dC->dU-editing enzyme APOBEC-3G (Homo sapiens) (Q9HC16 whole entry, looked up): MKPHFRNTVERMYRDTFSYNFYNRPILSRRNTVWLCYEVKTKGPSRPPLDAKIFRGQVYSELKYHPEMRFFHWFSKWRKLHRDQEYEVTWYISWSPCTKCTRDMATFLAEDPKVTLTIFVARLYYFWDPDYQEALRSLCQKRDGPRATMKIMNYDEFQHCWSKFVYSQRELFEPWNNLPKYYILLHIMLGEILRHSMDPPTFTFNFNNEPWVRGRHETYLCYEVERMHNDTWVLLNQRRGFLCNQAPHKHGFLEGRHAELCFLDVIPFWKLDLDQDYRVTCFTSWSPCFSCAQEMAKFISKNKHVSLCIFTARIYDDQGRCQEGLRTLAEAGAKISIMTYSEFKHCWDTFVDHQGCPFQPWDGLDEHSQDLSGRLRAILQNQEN
Method in brief: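 Readout is eYFP fluorescence (488 nm excitation, 500-530 nm emission) measured on Acumen Explorer after 24 h compound exposure, several concentrations, at 37 deg C. Cells: HeLa stably co-expressing Vif and C-terminally eYFP-tagged A3G; MG132 positive control.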
For `CCOC(=O)CN1C(=O)S/C(=C/c2ccc(N3CCCCC3)o2)C1=O`, the max response was 55% (inactive). With `CCCCOc1nc2ccccc2nc1NS(=O)(=O)c1ccc(F)cc1` the max response was -6.51% (inactive). `CCN(CC)C(=O)c1sc2nc(-c3cccs3)cc(-c3ccc(Cl)cc3)c2c1N` was tested, and the Potency was 15.8 µM (active). With `Cc1cc(C)c(S(=O)(=O)Oc2ccccc2[N+](=O)[O-])c(C)c1` the Potency was 3.53 µM (active). In the case of `CCOC(=O)c1ccc(NC(=O)CSc2nc(-c3ccc(F)cc3)cc(C(F)(F)F)c2C#N)cc1`, the Potency was 9.2 µM (active). `COc1ccc2[nH]c(C(=O)N/N=C/c3ccc(OC)c(O)c3)cc2c1` was tested, and the Potency was 4.44 µM (active). `Cc1cc(-c2ccccc2)c2c3c(c(-c4ccccc4)n2n1)c(=O)n(C)c(=O)n3C` was tested, and the max response was 9.15% (inactive). With `Cc1[nH]c2ccccc2c1/C=N/Nc1ccc([N+](=O)[O-])cc1` the Potency was 8.2 µM (active). In the case of `O=C(O)c1ccccc1N/N=C/c1c(Sc2nnnn2-c2ccccc2)nc2ccccn2c1=O`, the Potency was 4.44 µM (active). With `CCOC(=O)COn1c(=O)c(-c2ccc(Br)cc2)[n+]([O-])c2ccccc21` the max response was 4.24% (inactive). With `Nc1c(C(=O)N/N=C/c2ccc(F)cc2)oc2nc(-c3ccccc3)cc(-c3ccco3)c12` the Potency was 6.27 µM (active). With `CCc1ccc(N=Nc2ccc(O)c3[nH]cnc23)cc1` the Potency was 7.31 µM (active). For `CCCn1nnc(NC(=S)NC(=O)c2ccccc2OC)n1`, the max response was 9.21% (inactive). For `Cc1ccc2nc(/C(C#N)=C\c3ccc(OC(=O)c4cccs4)cc3)[nH]c2c1`, the Potency was 11.2 µM (active). In the case of `O=C(c1ccc(CS(=O)c2ccccc2Cl)o1)N1CCN(c2ccccc2F)CC1` (centres undefined), the Potency was 2.91 µM (active). `CO/N=C\CC(=O)Nc1ccc(Oc2ccccc2)cc1` was tested, and the Potency was 1.98 µM (active). In the case of `COc1cc(SC)ccc1C(=O)N1CCN(c2ccccc2OC)CC1`, the Potency was 5.59 µM (active). For `CCN(CC)c1ccc2cc(-c3nc4ccccc4n3C)c(=O)oc2c1`, the Potency was 1.3 µM (active). With `COc1ccc(C(=O)c2sc3nc4c(c(C(F)(F)F)c3c2N)CN(C(C)=O)CC4)cc1OC` the Potency was 18.4 µM (active). `O=c1c2ccccc2nc(/C=C/c2ccc([N+](=O)[O-])o2)n1CCCO` was tested, and the Potency was 10.3 µM (active). In the case of `CCCCN(CCCC)c1ccc(/C=C/c2ccnc3ccccc23)cc1`, the Potency was 16.4 µM (active). With `COc1ccc(S(=O)(=O)Nc2cccc(-c3ccc4nncn4n3)c2)cc1` the Potency was 4.98 µM (active). `CCc1sc(-c2cc3ccc(O)cc3oc2=O)nc1-c1ccc(C)cc1` was tested, and the Potency was 2.59 µM (active). `COc1cccc(-c2ccc3c(N)c(C(=O)c4ccc(Br)cc4)sc3n2)c1` was tested, and the Potency was 20.6 µM (active). With `CC(C)(C)c1ccc(Cn2c(=O)cnc3ccccc32)cc1` the max response was 3.64% (inactive). With `CCCC(=O)Nc1nc2ccc(NC(=O)c3ccccc3F)cc2s1` the Potency was 15.8 µM (active). For `Cc1ccccc1/C=C\c1nc2ccccc2c(=O)[nH]1`, the Potency was 11.2 µM (active). With `COc1ccc(NS(=O)(=O)c2cc(NC(=O)c3ccc(=O)[nH]c3)ccc2N2CCCC2)cc1` the Potency was 5.59 µM (active). In the case of `COc1cccc(/C(O)=C/c2nc3ccc(C(=O)NCCc4ccc(Cl)cc4)cc3[nH]c2=O)c1`, the Potency was 20.6 µM (active). With `COc1cc(OC)cc(C(=O)Nc2ccc(N3CCN(C(=O)c4cccs4)CC3)cc2)c1` the Potency was 6.27 µM (active). In the case of `Cc1c(C(=O)N2CCOCC2)[nH]c2c1C(=O)CC(c1ccccc1Cl)C2` (centres undefined), the Potency was 8.86 µM (active). With `COc1cc(/C=C2/SC(=S)N(Cc3ccccc3)C2=O)cc(OC)c1O` the Potency was 12.5 µM (active). In the case of `CCn1c(CNC(=O)c2cc(OC)c(OC)c(OC)c2)cc2cc(C)ccc21`, the max response was -10.2% (inactive). For `Cc1cc(/C=C2\SC(=S)N(C)C2=O)c(C)n1-c1ccccc1O`, the Potency was 18.4 µM (active). With `Cc1ccc(Cn2nnc3c(=O)n(CC(=O)NCc4ccccc4)cnc32)cc1` the Potency was 8.86 µM (active). `CN(C)c1ccc(/C=C/c2ccnc3c(Cl)ccc(Cl)c23)cc1` was tested, and the Potency was 3.26 µM (active). In the case of `O=[N+]([O-])c1ccc(N/N=C/c2sc(N3CCOCC3)nc2-c2ccccc2)c(S(=O)(=O)Nc2ccccc2Cl)c1`, the Potency was 2.91 µM (active). In the case of `Cc1nnc(NC(=O)CSc2nc(C(C)C)nc3ccccc23)s1`, the Potency was 6.27 µM (active). For `COc1cc(C(=O)N/N=C/C2CC=CCC2)cc(OC)c1OC` (centres undefined), the max response was -11.5% (inactive). With `Nc1ccccc1/C=C/c1ccnc2ccccc12` the Potency was 16.4 µM (active). `COc1cccc(/C=N/NC(=O)c2cc3c(OC)c(OC)ccc3[nH]2)c1OC` was tested, and the Potency was 7.9 µM (active). With `COc1ccc(N/C=C2\C(=O)CCc3c2oc2cc(Cl)c(O)c(Cl)c32)cc1` the max response was -5.39% (inactive). `C/C(=N\NC(=O)c1cc(C)nc2ccccc12)c1ccncc1` was tested, and the max response was -20.6% (inactive). `CCN(CC)c1ccc(/C=C/C2=C3C=CC=CC3NC=C2)cc1` (centres undefined) was tested, and the Potency was 20.6 µM (active). With `O=C(CSc1n[nH]c(-c2ccccn2)n1)Nc1ccc(Cl)cc1` the max response was 17.5% (inactive). `CN(C)c1ccc(/C=C/c2ccnc3cc(Cl)ccc23)cc1` was tested, and the Potency was 8.2 µM (active). `CN1CCN(c2nc3ccccc3nc2NS(=O)(=O)c2ccc(Br)cc2)CC1` was tested, and the max response was -6.45% (inactive). For `N#C/C(=C/c1ccc(N2CCOCC2)o1)C(=O)NC1CCCCC1`, the Potency was 16.4 µM (active). With `C=C(NC(=O)C(=C)NC(=O)c1csc(C2=NC3c4csc(n4)C4NC(=O)c5csc(n5)C(C(C)(O)C(C)O)NC(=O)C5CSC(=N5)/C(=C/C)NC(=O)C(C(C)O)NC(=O)c5csc(n5)C3(CC2)NC(=O)C(C)NC(=O)C(=C)NC(=O)C(=C)NC(=O)C(C(C)C)NC2C=Cc3c(C(C)O)cc(nc3C2O)C(=O)OC4C)n1)C(N)=O` (centres undefined) the Potency was 7.04 µM (active). With `COC(=O)COc1cccc2c(=O)n(CC(=O)NCc3ccccc3)ccc12` the Potency was 6.27 µM (active). For `CCOC(=O)Nc1ccc2nc(-c3cscn3)[nH]c2c1`, the Potency was 8.86 µM (active). `COc1ccc(/C=N/NC(=O)c2cccnc2)cc1COc1ccc(NC(C)=O)cc1` was tested, and the Potency was 12.5 µM (active). `C[n+]1ccc(/C=C/c2c[nH]c3ccc(F)cc23)cc1` was tested, and the Potency was 5.8 µM (active). With `COc1ccc(S(=O)(=O)NCc2ccccn2)cc1NC(=O)c1ccc(C)cc1` the Potency was 11.2 µM (active). For `COc1ccc(NC(=O)CN2C(=O)C3(SCC(=O)N3c3ccccc3)c3ccccc32)cc1Cl` (centres undefined), the max response was 10.4% (inactive). `Cc1ccc2nc3c(cc(S(=O)(=O)c4ccccc4)c(=N)n3Cc3ccco3)c(=O)n2c1` was tested, and the max response was 17.8% (inactive). With `COc1ccc2nc(Nc3nc(CSc4ccc(C)cc4)cc(=O)[nH]3)nc(C)c2c1` the max response was -26.4% (inactive). `COc1ccccc1NC(=O)c1sc2ncn(CC(=O)Nc3ccccc3)c(=O)c2c1C` was tested, and the Potency was 18.4 µM (active). With `COc1ccc2c(C)cc(SCC(=O)N(C)C3CCS(=O)(=O)C3)nc2c1` (centres undefined) the Potency was 20.6 µM (active). `CCN(CC)S(=O)(=O)c1cc([N+](=O)[O-])ccc1N=Nc1c(O)[nH]c2ccccc12` was tested, and the Potency was 23.1 µM (active). For `C[n+]1cc(C(=O)N2CCCCC2)ccc1/C=C/c1c[nH]c2ccccc12`, the Potency was 17.7 µM (active). With `COC(=O)c1sc(N)c(C(=O)OC)c1COC(=O)c1c(C)noc1C` the Potency was 4.98 µM (active). For `Cc1cc(C)c2nc(SCC(=O)N3CC(=O)Nc4ccccc43)c(C#N)cc2c1`, the Potency was 1.4 µM (active). In the case of `Cc1ccc2nccc(/C=C/c3ccc(N(C)C)cc3)c2c1`, the Potency was 11.6 µM (active). In the case of `O=C1c2cccc3c(N4CCCCC4)ccc(c23)C(=O)N1CCO`, the Potency was 14 µM (active). For `CC(C)CCNC(=O)c1ccc2c(c1)NC(=O)C(CS(=O)(=O)Cc1cccc(Br)c1)N2` (centres undefined), the max response was 2.76% (inactive). With `Cc1ccc(C=NNC(=O)c2cc(-c3cccnc3)nc3ccccc23)o1` the Potency was 15.8 µM (active). With `Cc1cccc(CSc2cccc3cccnc23)c1` the max response was -11.2% (inactive). For `COc1ccccc1N1CCN(C(=O)c2cc(=O)c3cc(C)cc(C)c3o2)CC1`, the Potency was 0.158 µM (active). For `CCOC(=O)N1CCN(C(=O)c2ccccc2-c2ccccc2)CC1`, the Potency was 5.59 µM (active). `S=C(NCc1ccco1)Nc1ccc(Cl)cn1` was tested, and the max response was -10.1% (inactive). In the case of `Nc1[nH]c2cc([N+](=O)[O-])ccc2c1-c1ccccn1`, the Potency was 4.61 µM (active). With `Cc1cc(C)c(N2C(=O)CC(Sc3ccccc3N)C2=O)c(C)c1` (centres undefined) the Potency was 17.7 µM (active). `CC(=O)c1cc(NC(=O)c2ccc(Cl)cc2)c(=O)oc1/C=C/N(C)C` was tested, and the Potency was 7.04 µM (active). `COc1ccc(S(=O)(=O)N2CCN(C(=O)c3ccc([N+](=O)[O-])o3)CC2)cc1` was tested, and the max response was -0.426% (inactive). `c1cncc(-c2nc(NCc3cccs3)c3ccccc3n2)c1` was tested, and the max response was -5.92% (inactive). For `Cc1ccc(-c2cn3nc(-c4ccccc4)c(-c4ccccc4)nc3n2)cc1`, the Potency was 16.4 µM (active). For `Cc1noc(C)c1COc1ccc(C(=O)NNC(=O)c2ccccc2)cc1`, the Potency was 5.59 µM (active). For `COc1cccc(C(=O)Nc2ncc3c(n2)CC(c2ccc(OC)cc2OC)CC3=O)c1` (centres undefined), the Potency was 17.7 µM (active). In the case of `Nc1nonc1-c1nc2ccccc2n1Cc1ccc(F)cc1`, the Potency was 12.5 µM (active). With `CC(/C=N/NC(=O)c1cccc(F)c1)=C\c1ccccc1` the Potency was 9.94 µM (active). In the case of `Cc1ccc2nc(/C(C#N)=C/c3ccc(-c4ccc(C(=O)OC(C)C)cc4)o3)[nH]c2c1`, the Potency was 3.66 µM (active). For `CCCC(=O)NC(c1ccc(OC)cc1)c1ccc2cccnc2c1O` (centres undefined), the max response was -9.5% (inactive). For `Cc1c(/C=N\NC(=O)c2cc3ccccc3o2)c2ccccc2n1C`, the Potency was 3.96 µM (active). For `c1ccc2c(c1)nc(N1CCOCC1)c1nnnn12`, the max response was -18.6% (inactive). In the case of `NNC(=S)Nc1c(F)cc(F)cc1Br`, the max response was -0.636% (inactive). In the case of `CCCCCCCNc1ccc(/C=C/c2ccnc3ccccc23)cc1`, the Potency was 11.6 µM (active). In the case of `Cc1ccc(/C=C/c2ccc(N(C)C)cc2)[n+](C)c1`, the Potency was 17.7 µM (active). For `Cc1ccccc1N1C(=O)c2cccc3c(N(C)CCO)ccc(c23)C1=O`, the Potency was 4.61 µM (active). With `COc1cc(/C=C2\SC(N)=NC2=O)cc(Br)c1O` the Potency was 17.7 µM (active). With `O=C(NC(=S)N1CCc2ccccc21)c1ccco1` the max response was 4.59% (inactive). With `CCOc1ccc(C(=O)C(CCC(CN(C)C)C(=O)c2ccc(OCC)cc2)CN(C)C)cc1` (centres undefined) the max response was -24.5% (inactive). With `O=C(Nc1ccc2c(c1)OCCO2)C(=O)c1c[nH]c2ccccc12` the Potency was 6.27 µM (active). For `N#C/C(=C/c1ccc(N2CCCCCC2)o1)c1ccc(Cl)cc1`, the Potency was 2.91 µM (active).

From PubChem BioAssay AID651813 (National Center for Advancing Translational Sciences (NCATS), 2012)
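Further: hits raise yellow fluorescence by blocking Vif-driven A3G-eYFP degradation; nearly all actives have a fitted effect of over 70% in size.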
Potency means the concentration at half of the fitted maximal effect.
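Wherever max response is given: max response given as percent of control signal.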
